The record followed here is ChEMBL document CHEMBL2218924, “A broad activity screen in support of a chemogenomic map for kinase signalling research and drug discovery” (Biochem J, 2013).

In test [1] the target is T1, Ephrin type-B receptor 1 (Homo sapiens) (UniProt P54762).
T1 sequence (whole entry): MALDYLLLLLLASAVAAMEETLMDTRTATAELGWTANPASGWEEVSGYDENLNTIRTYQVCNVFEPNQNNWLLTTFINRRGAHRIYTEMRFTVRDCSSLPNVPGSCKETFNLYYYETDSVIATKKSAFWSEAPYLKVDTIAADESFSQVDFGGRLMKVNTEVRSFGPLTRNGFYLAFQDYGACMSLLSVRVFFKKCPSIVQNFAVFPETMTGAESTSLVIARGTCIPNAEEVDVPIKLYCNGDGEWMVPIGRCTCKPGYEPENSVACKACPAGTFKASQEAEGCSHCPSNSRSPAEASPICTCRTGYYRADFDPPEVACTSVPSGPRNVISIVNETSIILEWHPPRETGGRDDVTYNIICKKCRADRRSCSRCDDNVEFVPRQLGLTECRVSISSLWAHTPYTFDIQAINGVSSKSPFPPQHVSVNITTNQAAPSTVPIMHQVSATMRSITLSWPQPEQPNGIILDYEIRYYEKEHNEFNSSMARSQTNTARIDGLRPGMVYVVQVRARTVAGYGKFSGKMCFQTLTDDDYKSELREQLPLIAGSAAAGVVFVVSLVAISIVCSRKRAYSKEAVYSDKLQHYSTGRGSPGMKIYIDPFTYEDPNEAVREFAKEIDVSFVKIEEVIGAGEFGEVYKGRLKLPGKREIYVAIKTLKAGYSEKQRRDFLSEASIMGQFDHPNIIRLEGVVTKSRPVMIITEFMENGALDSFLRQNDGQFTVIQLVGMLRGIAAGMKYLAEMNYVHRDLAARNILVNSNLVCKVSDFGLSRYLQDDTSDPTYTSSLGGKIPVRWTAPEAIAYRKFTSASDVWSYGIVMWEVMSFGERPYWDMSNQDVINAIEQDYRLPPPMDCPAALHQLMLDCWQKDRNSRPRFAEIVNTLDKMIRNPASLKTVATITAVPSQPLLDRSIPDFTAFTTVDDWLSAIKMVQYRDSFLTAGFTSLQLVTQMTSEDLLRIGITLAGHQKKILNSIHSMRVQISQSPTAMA
Conditions: at 10 µM; call rule not given here.

In test [2] the target is T2, Ephrin type-B receptor 2 (Homo sapiens) (UniProt P29323).
T2 sequence (whole entry): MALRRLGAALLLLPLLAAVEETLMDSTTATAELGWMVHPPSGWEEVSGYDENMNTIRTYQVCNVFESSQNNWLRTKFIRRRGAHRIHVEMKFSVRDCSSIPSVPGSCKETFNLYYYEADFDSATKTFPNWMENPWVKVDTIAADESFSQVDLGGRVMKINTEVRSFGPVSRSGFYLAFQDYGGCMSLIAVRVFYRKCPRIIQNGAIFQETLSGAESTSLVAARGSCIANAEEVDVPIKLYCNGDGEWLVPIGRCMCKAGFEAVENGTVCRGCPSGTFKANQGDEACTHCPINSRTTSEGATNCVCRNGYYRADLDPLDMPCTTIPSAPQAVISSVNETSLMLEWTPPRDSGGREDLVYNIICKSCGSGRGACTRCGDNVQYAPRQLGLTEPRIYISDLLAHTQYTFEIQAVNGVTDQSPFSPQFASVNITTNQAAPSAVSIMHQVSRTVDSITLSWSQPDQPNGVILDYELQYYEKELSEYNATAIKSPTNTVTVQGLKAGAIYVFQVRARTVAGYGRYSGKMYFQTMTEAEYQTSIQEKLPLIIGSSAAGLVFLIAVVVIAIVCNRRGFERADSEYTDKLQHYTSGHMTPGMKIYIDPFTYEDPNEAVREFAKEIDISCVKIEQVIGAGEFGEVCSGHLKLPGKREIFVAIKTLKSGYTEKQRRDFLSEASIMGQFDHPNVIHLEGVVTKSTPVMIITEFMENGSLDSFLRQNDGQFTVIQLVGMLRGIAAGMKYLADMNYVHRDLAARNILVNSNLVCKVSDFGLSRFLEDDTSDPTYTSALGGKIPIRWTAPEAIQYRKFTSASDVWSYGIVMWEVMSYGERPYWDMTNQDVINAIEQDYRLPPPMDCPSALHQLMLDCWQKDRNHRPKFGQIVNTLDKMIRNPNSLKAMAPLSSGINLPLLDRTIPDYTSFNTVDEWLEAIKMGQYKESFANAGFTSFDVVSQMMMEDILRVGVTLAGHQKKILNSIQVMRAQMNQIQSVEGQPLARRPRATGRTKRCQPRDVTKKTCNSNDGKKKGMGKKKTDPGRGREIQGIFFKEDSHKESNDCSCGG
Particulars: at 1 µM.

For test [3], the target named is T2, Ephrin type-B receptor 2 (Homo sapiens). Conditions: at 10 µM.
Test [4] deals with T3, Ephrin type-B receptor 3 (Homo sapiens) (UniProt P54753).
T3 sequence (whole entry): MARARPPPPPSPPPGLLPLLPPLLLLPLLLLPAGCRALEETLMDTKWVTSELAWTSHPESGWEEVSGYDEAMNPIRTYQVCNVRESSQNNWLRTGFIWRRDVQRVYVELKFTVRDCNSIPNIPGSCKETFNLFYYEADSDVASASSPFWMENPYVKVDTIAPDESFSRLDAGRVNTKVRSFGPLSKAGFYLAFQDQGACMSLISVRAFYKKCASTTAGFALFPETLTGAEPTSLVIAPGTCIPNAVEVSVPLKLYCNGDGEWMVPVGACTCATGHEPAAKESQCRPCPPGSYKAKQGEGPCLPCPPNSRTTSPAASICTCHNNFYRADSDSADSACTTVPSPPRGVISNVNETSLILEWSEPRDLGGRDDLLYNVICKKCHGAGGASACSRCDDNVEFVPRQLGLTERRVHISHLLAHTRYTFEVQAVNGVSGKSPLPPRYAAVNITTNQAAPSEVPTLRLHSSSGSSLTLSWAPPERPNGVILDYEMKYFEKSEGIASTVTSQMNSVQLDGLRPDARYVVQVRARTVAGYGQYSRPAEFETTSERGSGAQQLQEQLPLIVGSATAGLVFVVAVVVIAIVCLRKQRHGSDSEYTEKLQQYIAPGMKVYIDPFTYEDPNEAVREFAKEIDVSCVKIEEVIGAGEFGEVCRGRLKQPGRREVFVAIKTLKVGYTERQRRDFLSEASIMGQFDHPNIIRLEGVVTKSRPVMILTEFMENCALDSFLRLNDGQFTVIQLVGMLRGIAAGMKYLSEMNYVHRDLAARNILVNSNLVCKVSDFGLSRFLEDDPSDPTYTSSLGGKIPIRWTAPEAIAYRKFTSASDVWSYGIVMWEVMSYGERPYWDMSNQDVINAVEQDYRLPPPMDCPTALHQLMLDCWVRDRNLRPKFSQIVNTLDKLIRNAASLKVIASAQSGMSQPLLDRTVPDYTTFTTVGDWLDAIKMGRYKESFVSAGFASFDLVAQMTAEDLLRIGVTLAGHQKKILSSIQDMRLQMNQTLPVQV
Particulars: at 1 µM.

The target in test [5] is T3, Ephrin type-B receptor 3 (Homo sapiens). Particulars: at 10 µM.
Test [6] deals with T4, Ephrin type-B receptor 4 (Homo sapiens) (UniProt P54760).
T4 sequence (whole entry): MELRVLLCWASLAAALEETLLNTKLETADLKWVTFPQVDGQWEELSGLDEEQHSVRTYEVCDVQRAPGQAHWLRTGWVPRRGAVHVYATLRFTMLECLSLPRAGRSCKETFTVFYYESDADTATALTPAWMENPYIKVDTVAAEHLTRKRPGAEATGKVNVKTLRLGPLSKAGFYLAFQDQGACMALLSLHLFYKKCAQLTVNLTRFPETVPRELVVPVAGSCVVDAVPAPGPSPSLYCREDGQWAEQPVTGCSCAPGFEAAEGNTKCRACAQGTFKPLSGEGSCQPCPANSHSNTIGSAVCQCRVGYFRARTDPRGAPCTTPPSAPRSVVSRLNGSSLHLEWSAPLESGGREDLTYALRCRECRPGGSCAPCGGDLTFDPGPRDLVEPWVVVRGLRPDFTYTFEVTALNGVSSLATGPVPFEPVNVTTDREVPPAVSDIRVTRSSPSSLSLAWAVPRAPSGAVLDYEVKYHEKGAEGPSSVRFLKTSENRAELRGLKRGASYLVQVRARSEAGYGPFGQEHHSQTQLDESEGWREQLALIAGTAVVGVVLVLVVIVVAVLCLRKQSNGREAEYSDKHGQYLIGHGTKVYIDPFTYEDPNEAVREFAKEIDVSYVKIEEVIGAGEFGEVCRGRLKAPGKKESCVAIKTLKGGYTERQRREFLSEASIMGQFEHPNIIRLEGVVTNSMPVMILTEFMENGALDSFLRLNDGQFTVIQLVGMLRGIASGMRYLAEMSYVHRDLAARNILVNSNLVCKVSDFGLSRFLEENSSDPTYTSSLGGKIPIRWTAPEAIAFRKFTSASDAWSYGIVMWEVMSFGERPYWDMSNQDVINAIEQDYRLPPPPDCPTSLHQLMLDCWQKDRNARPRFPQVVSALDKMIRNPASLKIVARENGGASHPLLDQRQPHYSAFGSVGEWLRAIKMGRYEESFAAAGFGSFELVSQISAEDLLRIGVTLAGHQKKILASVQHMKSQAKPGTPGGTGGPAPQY
Particulars: at 1 µM.

Test [7] concerns the target T4, Ephrin type-B receptor 4 (Homo sapiens). Particulars: at 10 µM.
The target of test [8] is Receptor tyrosine-protein kinase erbB-4 (Homo sapiens) (UniProt Q15303). Conditions: at 1 µM.
Chain of Receptor tyrosine-protein kinase erbB-4 (Homo sapiens) (Q15303 whole entry): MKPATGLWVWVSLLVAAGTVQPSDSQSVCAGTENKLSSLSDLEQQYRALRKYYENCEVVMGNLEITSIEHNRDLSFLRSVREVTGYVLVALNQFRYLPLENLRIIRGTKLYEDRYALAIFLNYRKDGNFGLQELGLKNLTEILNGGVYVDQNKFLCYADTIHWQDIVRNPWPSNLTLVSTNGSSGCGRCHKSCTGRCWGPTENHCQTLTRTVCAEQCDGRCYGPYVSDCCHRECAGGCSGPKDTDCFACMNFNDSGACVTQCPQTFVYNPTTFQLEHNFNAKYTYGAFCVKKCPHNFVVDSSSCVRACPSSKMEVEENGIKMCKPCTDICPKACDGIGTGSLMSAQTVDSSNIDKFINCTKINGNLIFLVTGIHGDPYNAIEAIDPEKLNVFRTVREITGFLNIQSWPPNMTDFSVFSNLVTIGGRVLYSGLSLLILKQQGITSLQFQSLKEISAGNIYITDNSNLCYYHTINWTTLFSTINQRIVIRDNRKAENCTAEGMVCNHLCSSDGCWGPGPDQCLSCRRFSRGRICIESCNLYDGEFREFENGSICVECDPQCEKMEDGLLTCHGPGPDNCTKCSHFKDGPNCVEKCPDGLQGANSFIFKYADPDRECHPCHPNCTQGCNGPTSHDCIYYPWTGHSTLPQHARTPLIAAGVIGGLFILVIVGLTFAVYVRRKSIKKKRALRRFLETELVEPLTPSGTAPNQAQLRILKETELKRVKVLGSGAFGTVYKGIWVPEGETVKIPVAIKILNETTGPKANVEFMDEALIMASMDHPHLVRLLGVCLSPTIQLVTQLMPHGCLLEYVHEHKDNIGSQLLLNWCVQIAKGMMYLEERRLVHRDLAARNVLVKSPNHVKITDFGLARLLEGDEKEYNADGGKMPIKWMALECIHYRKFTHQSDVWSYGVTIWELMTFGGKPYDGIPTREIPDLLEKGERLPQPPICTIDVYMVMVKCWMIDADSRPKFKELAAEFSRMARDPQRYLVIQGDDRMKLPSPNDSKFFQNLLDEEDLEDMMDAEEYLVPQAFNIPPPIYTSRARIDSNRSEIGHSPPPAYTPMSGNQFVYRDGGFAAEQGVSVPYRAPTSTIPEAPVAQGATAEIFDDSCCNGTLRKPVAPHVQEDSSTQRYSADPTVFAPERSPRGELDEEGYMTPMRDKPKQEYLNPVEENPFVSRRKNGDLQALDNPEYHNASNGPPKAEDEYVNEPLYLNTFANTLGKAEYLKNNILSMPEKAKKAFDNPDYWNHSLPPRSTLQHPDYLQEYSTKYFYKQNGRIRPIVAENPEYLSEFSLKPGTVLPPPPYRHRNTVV
The target is the same in test [9]. Conditions: at 10 µM.
The target in test [10] is Focal adhesion kinase 1 (Homo sapiens) (UniProt Q05397). Particulars: at 1 µM.
Chain of Focal adhesion kinase 1 (Homo sapiens) (Q05397 2-1052 limits assumed): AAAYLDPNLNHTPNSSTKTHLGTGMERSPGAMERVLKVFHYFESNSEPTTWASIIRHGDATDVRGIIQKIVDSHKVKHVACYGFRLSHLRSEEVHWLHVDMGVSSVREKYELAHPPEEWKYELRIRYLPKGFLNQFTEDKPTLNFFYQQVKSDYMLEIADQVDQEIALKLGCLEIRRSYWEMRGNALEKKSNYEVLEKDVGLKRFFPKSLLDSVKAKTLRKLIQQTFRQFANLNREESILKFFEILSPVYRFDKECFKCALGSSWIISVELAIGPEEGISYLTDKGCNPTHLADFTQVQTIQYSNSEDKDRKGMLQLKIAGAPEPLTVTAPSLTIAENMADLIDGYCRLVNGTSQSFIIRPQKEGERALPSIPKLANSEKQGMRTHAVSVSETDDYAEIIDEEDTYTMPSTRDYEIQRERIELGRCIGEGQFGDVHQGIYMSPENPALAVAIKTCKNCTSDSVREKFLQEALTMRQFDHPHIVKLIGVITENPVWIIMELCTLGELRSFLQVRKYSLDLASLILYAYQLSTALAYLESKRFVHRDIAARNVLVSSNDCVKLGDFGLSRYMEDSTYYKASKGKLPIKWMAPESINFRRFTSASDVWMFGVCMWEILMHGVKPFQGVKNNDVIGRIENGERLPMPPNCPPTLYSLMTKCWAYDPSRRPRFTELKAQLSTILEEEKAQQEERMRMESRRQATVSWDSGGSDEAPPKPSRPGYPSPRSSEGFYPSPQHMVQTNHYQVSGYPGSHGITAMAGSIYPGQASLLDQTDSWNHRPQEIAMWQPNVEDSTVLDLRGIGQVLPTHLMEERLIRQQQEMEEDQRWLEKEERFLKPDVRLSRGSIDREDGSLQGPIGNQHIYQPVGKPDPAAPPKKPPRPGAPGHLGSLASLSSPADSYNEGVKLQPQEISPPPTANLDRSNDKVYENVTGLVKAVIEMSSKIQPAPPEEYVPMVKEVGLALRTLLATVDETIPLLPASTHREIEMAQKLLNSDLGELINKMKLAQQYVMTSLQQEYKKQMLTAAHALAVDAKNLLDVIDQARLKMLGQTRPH

The term residual activity denotes the signal under treatment as a percentage of the control signal.

With `O=C(Nc1cccc(Nc2nccc(Nc3cccc(C(F)(F)F)c3)n2)c1)C1CC1`, the residual activity was 7% in [1]; 93% in [2]; 26% in test [3]; 106% (inactive) in test [4]; 113% in [5]; 109% in test [6]. The residual activity in test [7] turned out to be 10%; in test [8] it was 98%; in [9], 96%; in [10], 51%.
